The supplement of paper PMC7724964

T1: DOK1 151-256 IRS (domain begin residue: 151, domain end residue: 256), Q99704
T1 chain: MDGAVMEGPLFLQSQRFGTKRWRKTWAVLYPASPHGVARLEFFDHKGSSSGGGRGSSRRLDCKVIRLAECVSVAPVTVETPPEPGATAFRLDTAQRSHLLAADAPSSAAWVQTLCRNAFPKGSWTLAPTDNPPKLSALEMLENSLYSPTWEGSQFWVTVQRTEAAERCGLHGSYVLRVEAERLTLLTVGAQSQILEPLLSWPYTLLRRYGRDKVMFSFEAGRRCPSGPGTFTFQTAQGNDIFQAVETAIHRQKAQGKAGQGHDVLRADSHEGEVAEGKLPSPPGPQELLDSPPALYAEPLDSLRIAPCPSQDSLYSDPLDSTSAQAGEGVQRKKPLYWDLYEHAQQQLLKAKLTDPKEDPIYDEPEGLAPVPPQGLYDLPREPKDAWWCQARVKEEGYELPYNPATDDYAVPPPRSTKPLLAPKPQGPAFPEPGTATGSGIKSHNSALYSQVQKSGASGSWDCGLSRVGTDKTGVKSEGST

T2: DOK2 146-252 IRS (domain begin residue: 146, domain end residue: 252), O60496
T2 chain: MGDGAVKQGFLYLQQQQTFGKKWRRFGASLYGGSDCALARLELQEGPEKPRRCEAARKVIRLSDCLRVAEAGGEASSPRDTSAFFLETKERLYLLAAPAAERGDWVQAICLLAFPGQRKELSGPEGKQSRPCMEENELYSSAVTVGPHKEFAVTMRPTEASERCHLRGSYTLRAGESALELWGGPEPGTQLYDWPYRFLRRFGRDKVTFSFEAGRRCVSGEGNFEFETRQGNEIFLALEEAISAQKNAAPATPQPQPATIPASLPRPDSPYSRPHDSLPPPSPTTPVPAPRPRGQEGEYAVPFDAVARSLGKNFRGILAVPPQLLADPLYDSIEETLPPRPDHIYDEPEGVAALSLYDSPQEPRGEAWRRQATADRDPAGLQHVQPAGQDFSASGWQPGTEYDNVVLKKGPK

T3: CTDSP2 90-271 NIF (domain begin residue: 90, domain end residue: 271), O14595
T3 chain: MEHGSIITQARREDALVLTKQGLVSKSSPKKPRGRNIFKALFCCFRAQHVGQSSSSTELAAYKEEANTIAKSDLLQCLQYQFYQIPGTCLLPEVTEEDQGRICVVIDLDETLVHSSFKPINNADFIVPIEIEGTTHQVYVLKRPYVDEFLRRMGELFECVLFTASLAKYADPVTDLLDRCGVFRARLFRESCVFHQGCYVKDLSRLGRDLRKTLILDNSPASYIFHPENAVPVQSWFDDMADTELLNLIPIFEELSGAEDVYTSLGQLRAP

T4: CLTC 1-363 Clathrin_propel+Clathrin-link (domain begin residue: 1, domain end residue: 363), Q00610
T4 chain: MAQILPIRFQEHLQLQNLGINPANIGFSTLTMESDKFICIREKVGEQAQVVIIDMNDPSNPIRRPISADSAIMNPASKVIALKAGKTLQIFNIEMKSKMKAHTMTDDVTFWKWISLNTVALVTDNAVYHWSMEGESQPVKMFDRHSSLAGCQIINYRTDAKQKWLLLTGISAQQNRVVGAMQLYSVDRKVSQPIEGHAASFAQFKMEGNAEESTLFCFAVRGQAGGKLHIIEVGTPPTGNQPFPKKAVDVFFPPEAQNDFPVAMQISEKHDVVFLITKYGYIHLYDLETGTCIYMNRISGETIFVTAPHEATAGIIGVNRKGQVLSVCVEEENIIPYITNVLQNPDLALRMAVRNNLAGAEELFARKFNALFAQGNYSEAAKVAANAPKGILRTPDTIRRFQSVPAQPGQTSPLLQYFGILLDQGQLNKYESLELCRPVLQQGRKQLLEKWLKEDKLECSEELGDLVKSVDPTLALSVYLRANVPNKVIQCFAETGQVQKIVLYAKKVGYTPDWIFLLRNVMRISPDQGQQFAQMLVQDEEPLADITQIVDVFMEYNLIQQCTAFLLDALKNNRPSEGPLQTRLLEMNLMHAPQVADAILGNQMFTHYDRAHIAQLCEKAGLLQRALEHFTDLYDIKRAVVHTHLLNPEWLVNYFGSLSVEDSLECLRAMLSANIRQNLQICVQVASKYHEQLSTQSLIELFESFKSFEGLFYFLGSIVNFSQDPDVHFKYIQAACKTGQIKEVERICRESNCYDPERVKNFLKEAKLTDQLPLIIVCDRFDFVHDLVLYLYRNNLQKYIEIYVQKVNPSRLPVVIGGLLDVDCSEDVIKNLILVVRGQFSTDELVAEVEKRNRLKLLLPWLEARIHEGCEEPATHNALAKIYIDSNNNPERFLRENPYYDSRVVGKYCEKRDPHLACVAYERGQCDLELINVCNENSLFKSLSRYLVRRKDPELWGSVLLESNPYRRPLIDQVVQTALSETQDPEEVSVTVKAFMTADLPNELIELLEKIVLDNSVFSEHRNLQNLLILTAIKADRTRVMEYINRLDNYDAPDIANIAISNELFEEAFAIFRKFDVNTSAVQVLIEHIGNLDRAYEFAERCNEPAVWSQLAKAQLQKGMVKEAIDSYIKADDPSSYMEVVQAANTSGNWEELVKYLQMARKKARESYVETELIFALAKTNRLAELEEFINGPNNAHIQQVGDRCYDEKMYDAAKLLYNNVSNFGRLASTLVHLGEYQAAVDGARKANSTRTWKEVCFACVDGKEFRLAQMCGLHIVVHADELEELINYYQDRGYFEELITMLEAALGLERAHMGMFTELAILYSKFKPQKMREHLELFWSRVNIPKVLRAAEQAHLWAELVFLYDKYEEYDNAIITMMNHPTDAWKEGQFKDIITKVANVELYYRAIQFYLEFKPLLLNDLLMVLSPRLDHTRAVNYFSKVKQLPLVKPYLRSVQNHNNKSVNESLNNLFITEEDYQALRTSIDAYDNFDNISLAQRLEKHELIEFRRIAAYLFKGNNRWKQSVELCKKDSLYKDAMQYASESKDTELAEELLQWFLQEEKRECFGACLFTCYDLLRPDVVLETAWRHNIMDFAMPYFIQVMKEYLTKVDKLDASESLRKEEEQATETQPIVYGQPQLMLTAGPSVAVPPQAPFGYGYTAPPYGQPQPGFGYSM


Target: DEPDC6 20-129 DEP (domain begin residue: 20, domain end residue: 129)
Assay: phage ELISA signal ratio (GST-PRM binding over GST background); higher = stronger binding of peptide-phage to the PRM
Procedure: (§1)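 Phage-displayed random hexadecapeptides (Cys-free, flanked by invariant Gly linkers, fused to the M13 P8 major coat protein) were selected over 5 rounds against GST-fused human PRM domains. Individual clones from rounds 4-5 were tested by phage ELISA, and positive clones binding the target but not GST were sequenced. Values are the ELISA signal ratio of target over background (GST); the background signal is given separately.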

Binder	phage ELISA signal ratio
GDKSEWFRALLDEYLV	21.6
MESAFQQVMLAYYQEL	21.9
DFQGIMDSYRAMEINT	20.1
EVPLWFYNIISEFHET	13.8
QFDLWMRNVMLDFWAD	11.2
LAGFHPWFSEMLAEYH	8.33
MPVWWEDWYWDWKSMH	6.24
THSEQWFETLMWNFHN	3.26
MQMTFLDMMEQYRLME	33.8
EMLAGNEFRAMMDEYY	7.5
DDGWMMDWWHQAQLQM	6.22
GETHLMFSNMMEFYKY	19.9
EQQHDKFQMMMNIYKY	23
MYTFEEMWMHWKLVEM	23.6

Target: T1, DOK1 151-256 IRS (domain begin residue: …
Assay: as above
Procedure: as §1

Binder	phage ELISA signal ratio
MPWPMWEQYQQHMQWV	19.7
EPWVDWSESMWAWVNT	17.6
DLQWKWVYWHDLDDGE	22.6
PGEMQESNWLWKFVDW	29.1
YDQTGWAWVHEMQDMV	8.33
DEWMLNETWIDYQELH	20
DWEAWHHNVDFAWGWV	9.3
DWPNYPANSWKYVTWA	10.2
WVWHDMHLSAPFQHQE	3.72
WNEWNEKEMLWESVEG	37.8
DWVWSDVGGHVPQVWD	25
WSEVWWTDLEGAMFWV	16.2
VDDGDWVWVHVSQQFM	31.2
QWMGLSVEQFAMNPWY	17.7
EWFMDASGYWNNLQVS	7.98
QMVWHYPWEATDTHGW	33.5
VWDLDTSADYLWVWMG	19.3
DTKWNIVHWDWDTWVH	16.4
DNHWIWKEVNPMFMKD	30.4
WVTWDNSSLKWIDETY	28
ADQWVWHYIMEMEQVR	33

Target: T2, DOK2 146-252 IRS (domain begin residue: …
Assay: as above
Procedure: as §1

Binder	phage ELISA signal ratio
DLMVWYDNPYYHSEMI	9.37
DEWTWHFVEQPWHMAG	7.99
TMAWEWIGNDVYVSHD	7.8

Target: T3, CTDSP2 90-271 NIF (domain begin …
Assay: as above
Procedure: as §1

Binder	phage ELISA signal ratio
EQVSFMHEWHQRFWQT	9.81
EPFMVAWESFMLTHAM	7.49

Target: T4, CLTC 1-363 …
Assay: as above
Procedure: as §1

Binder	phage ELISA signal ratio
DWAQVLWQDAHDWPVY	23.9
DLIWWTDLTEEYGTHV	21.9
DQQQWDDMDWLATWML	32.5
EVFDLISWDDGMWHSV	28.8
WLDYNDWLEMDHWEYV	23.8
YTLTIDELEHWLSAGG	31.7
WELQWDAIWGFPDELA	30.6
SPFVYDIVDLGFPSIM	22.5
MYEFLIEPEDDWWWWN	26.5

Target: DCTN1 26-97 CAP_GLY (domain begin residue: 26, domain end residue: 97), Q14203
Sequence (Q14203 whole entry): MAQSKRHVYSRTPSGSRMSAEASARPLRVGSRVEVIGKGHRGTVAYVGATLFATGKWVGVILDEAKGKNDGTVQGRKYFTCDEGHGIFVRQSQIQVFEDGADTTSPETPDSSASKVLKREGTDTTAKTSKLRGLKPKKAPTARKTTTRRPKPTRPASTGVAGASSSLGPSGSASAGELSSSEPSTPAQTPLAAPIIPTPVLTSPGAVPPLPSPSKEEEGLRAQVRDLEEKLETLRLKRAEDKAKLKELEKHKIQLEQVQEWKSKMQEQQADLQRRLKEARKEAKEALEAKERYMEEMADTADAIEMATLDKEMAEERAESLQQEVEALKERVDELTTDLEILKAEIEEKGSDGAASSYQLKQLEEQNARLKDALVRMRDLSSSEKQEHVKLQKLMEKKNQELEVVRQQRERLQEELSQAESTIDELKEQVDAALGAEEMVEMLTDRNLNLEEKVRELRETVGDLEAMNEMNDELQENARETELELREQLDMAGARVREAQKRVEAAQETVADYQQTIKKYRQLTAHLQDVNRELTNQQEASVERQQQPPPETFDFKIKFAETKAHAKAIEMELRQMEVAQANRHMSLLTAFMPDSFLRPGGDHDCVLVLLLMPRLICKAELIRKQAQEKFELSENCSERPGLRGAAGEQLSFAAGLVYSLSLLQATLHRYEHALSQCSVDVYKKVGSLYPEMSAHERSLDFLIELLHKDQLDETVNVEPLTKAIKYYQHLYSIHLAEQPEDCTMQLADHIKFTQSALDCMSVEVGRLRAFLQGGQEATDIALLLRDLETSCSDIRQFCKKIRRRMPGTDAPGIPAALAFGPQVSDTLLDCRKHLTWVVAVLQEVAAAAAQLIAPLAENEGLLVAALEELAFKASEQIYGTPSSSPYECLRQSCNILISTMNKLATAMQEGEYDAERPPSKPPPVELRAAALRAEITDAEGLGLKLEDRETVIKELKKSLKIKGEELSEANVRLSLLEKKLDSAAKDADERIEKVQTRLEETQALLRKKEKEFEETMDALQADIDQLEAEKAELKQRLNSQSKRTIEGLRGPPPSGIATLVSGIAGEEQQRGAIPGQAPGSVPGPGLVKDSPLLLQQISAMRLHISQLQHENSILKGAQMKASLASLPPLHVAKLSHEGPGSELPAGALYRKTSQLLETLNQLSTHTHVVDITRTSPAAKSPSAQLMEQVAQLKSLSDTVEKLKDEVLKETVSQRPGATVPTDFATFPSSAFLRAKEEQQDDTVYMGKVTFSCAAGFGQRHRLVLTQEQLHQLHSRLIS
Assay: as above
Procedure: as §1

Binder	phage ELISA signal ratio
MEWTWEQWDLGADYVK	21.2
HGMDYLNREFPWDWWT	16.6
HEFTPPWTWDWDIPHI	7.35
FKEWTWSPVEWGQAES	6.09
QDEWVPWQLWSQWESI	26.4
MSDPPTLEHWEYMSWE	12

Target: DEPDC1B 7-110 DEP (domain begin residue: 7, domain end residue: 110), Q8WUY9
Sequence (Q8WUY9 whole entry): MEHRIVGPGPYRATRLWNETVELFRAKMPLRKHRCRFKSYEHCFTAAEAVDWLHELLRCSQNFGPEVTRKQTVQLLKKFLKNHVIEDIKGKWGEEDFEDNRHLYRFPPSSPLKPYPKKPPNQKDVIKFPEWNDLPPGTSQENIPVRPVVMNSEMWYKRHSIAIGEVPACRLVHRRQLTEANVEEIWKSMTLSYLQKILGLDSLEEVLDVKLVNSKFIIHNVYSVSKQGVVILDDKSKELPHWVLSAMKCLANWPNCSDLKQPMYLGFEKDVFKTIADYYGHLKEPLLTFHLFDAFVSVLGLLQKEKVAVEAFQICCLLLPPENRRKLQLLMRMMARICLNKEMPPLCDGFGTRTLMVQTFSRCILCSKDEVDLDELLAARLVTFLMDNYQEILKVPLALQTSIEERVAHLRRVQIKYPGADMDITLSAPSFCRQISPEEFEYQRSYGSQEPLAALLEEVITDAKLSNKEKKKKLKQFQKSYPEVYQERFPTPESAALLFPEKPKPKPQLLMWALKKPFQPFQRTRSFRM
Assay: as above
Procedure: as §1

Binder	phage ELISA signal ratio
DLPYEWSHFWDSIEHH	4.2

Target: DEPDC6 132-222 DEP (domain begin residue: 132, domain end residue: 222)
Assay: as above
Procedure: as §1

Binder	phage ELISA signal ratio
IWWEQLHQDDWQAIWA	15.1
